Tau fluor counter – counter-screen for tau fibril formation inhibitors; tau K18 P301L Alexa594 fluorescence, heparin fibrillization; Potency, µM (doses to about 57.7 µM), for the others: top-dose activity change, negative = decrease; 280,000 compounds, 0.93% hits; also: nearly all actives have a fitted effect of over 55% in size
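Human tau K18 P301L (15 uM unlabeled, 0.24 uM Alexa 594-labeled) in 100 mM sodium acetate pH 7 with 20 uM heparin, 6 hr at 37 C. ThT 30 uM added, 1 hr ambient; Alexa 594 FP and total fluorescence read at 555/632 nm.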
TRb SRC2 PPI – disrupts binding of human TR beta to SRC2; TRbeta-SRC2 peptide binding, fluorescence polarization; receptor liganded with 1 µM T3; AID 1469; Potency, µM (series often up to 106 µM), for inactives: at the top dose activity change, negative = inhibition, actives largely listed as inhibitors; 280,000 compounds, 0.065% hits;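 also: plate controls were bound peptide for no effect and peptide without receptor for full effect; nearly all actives have a fitted effect of over 50% in size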
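Human TRb LBD (0.6 uM) plus Texas Red-labeled SRC2 peptide (20 nM), 1uM T3, 5% DMSO, 5 hr at ambient temperature. Decreased polarization (555/632 nm) flags inhibition; data normalized to free and bound peptide controls.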
Tau fibril FP – inhibitors of human tau fibril formation | Potency, µM (series often up to 57.7 µM), without a hit: at the top dose activity, negative = inhibition, actives largely listed as inhibitors | K18 P301L tau heparin fibrillization, Alexa594 FP, 6 h | P10636 | 280,000 compounds, 0.39% hits | AID 1468; also: nearly all actives have a fitted effect of over 55% in size
Target sequence (P10636 561-689 P618L limits assumed): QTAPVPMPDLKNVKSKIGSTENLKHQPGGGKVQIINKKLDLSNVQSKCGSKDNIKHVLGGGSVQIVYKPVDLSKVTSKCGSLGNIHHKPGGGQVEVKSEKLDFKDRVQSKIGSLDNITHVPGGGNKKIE
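Compound effects on tau fibrillization are measured by Alexa 594 fluorescence polarization (ex 555, em 632 nm). K18 P301L tau is used at 15 uM with 0.24 uM labeled tracer, and 20 uM heparin induces aggregation over 6 hr at 37 C.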
RGS12 GoLoco inh – RGS12 GoLoco-Gai1 interaction inhibition; P63096; Gai1:RGS12 GoLoco peptide FP, rhodamine, 10 min; Potency, µM (top dose mostly 61.6 µM), for inactives: at the highest dose activity, negative = inhibition, usual class: inhibitors; 230,000 compounds, 0.44% hits; AID 880; active = well fitted inhibition curve with a large enough effect, not every such curve was filed as active; inactive = no such curve, though single readings can be large or run the other way; also: nearly all actives have a fitted effect of over 30% in size
Target sequence (P63096 whole entry, looked up): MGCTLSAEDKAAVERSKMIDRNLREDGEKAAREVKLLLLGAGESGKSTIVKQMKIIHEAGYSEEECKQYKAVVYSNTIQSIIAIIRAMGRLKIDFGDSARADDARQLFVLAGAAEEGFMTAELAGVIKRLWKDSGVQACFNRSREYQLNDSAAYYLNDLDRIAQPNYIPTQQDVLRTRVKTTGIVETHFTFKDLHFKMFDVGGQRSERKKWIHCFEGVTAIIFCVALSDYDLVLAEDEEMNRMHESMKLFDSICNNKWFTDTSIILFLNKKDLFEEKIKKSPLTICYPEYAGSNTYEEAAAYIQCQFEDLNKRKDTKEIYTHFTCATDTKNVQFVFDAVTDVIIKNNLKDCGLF
Tau ThT inhib – inhibitors of human tau fibril formation, thioflavin T binding | recombinant tau K18 P301L (four-repeat tau fragment), heparin-induced fibrillization, ThT fluorescence | Potency, µM (highest dose often 57.4 µM), inactives show at the highest dose activity, negative = inhibition, most hits filed as inhibitors | P10636 | 270,000 compounds, 2.1% hits | AID 1460; also: nearly all actives have a fitted effect of over 55% in size
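Heparin-induced fibrillization of the P301L-mutant K18 repeat-domain fragment of human tau was followed by ThT binding in quantitative high-throughput format.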
TR SRC2 fluor cs – alters Texas Red total fluorescence, flagging assay interference | 280,000 compounds, 0.29% hits | AID 1479 | TRb/SRC2 Texas Red total fluorescence interference | Potency, µM (doses to about 106 µM), without a hit: top-dose fluorescence change, negative = quenching; active = well fitted curve in either direction with a large enough effect; inconclusive = small, poorly fitted or top-dose-only effect
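Human TRβ ligand-binding domain (0.6 uM) and Texas Red SRC2 peptide (20 nM) in Tris buffer with 1 uM T3 and 5% DMSO were incubated with pinned compound for 5 hr at ambient temperature. Total fluorescence was computed as S + 2P (555/632 nm).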
The depositor's hits bear a star; ? = inconclusive; nt = not tested or not shown; ! = not confirmed by another sample; [ ] = remark or other dose. The list is not random: actives were taken first. Their share in the collection is about 3.2%. Unless noted, calls follow the shape of the dose curve; as a rule, active = well fitted curve in the direction sought with a large enough effect; inconclusive = small, poorly fitted or top-dose-only effect, or another doubt; inactive = no such curve, though single readings can be large; an effect the other way counts as inactive or inconclusive. Unless noted, % is scaled to controls: 0 for no effect and ±100 for the full control effect; potency is read from the fitted curve at half-maximal effect.

SMILES	Tau fluor counter	TRb SRC2 PPI	Tau fibril FP	RGS12 GoLoco inh	Tau ThT inhib	TR SRC2 fluor cs
CCC1CCCCN1CCCNC(=O)c1ccc2c(c1)N(Cc1cccc(C)c1)C(=O)c1ccccc1S2(=O)=O (stereo not drawn)	?	-1%	-12%	nt	-12%	1%
COCCN=c1scc(-c2cc(OC)c(OC)c(OC)c2)n1/N=C/c1c(C)[nH]c2ccccc12	7.9µM*[quencher]	0%	6%	93%	?	6%
Cn1c(=O)nc2n(-c3ccc(Cl)c(Cl)c3)c3cc(Cl)ccc3cc-2c1=O	-13%	-9%	-2%	nt	-13%	-2%
COc1cc(/C=N/NC(=O)C(Cc2c[nH]c3ccccc23)NC(=O)OCC(C)C)cc([N+](=O)[O-])c1O (stereo not drawn)	-27%	-4%	12%	4%	14µM*	-2%
COC(=O)c1ccc(/C=C/c2ccc3cccc(OC(C)=O)c3n2)cc1	-4%	-13%	2%	-7%	5%	3%
Nc1ccc(Cc2ccc(N)c(O)c2)cc1O	?	-13%	?	-21%	14µM*	-4%
C1CCC(NC(=NC2C3CC4CC(C3)CC2C4)N2CCOCC2)CC1 (stereo not drawn)	-1%	-6%	-3%	1%	1%	0%
Nc1cccc2nsnc12	-16%	4%	?	1%	28µM*	1%
Nc1ccc2cc3ccccc3cc2c1	nt	0%	nt	8%	nt	0%
Cc1nn(-c2ccccc2)c2c1C1(C(=O)N(C)c3ccccc31)C(C#N)=C(N)O2 (stereo not drawn)	?	-1%	?	-8%	22µM*	-5%
CCC(Sc1nnc2c(n1)[nH]c1ccccc12)C(=O)Nc1ccccc1OC (stereo not drawn)	?	2%	?	nt	-2%	-1%
CCc1ccc2oc(-c3cc(N=Cc4cccc(OC)c4O)ccc3O)nc2c1	?	10%	7%	11%	14µM*	-1%
O=C(CSCc1cnn(-c2ccccc2)c1-n1cccc1)NCc1ccccc1F	-10%	-8%	-4%	nt	-15%	-1%
COc1ccccc1CNC(=O)c1cccc(-c2ccccc2OC)n1	-8%[81.3 µM]	-4%	1%[81.3 µM]	2%[88.7 µM]	-13%[81.4 µM]	1%
Cn1cnnc1SCC(=O)c1cc2ccccc2oc1=O	?	6%	?	-7%	28µM*	-3%
CCN1C(=O)/C(=C2/C=CC=CN2C)SC1=S	-10%	7%	-3%	-4%	?	-4%
C/C(CCC1CC(C)OC1=O)=N/Nc1nc(-c2ccccc2)cs1 (stereo not drawn)	?	4%	?	-6%	28µM*	-2%
CCOC(=O)c1c(N)n(-c2ccc(N)cc2)c2nc3ccccc3nc12	-12%	2%	5%	9%	?	-14%
O=c1ccc2cc3c([nH]c4ccc(Br)cc43)oc-2c1O	?	0%	?	121%	14µM*	-13%
Cc1ccccc1CN1C(=O)C(O)(CC(=O)c2cccc(Br)c2)c2ccccc21 (stereo not drawn)	-18%	4%	-1%	nt	?	7%
O=C(Nc1nc2ccc([N+](=O)[O-])cc2s1)c1ccco1	-1%	1%	6%	10%	-20%	0%
O=S(=O)(O)CCS	-14%	9%	?	-3%	22µM*	-3%
CC(C)Cc1nn2c(=O)cc(COC(=O)c3ccccc3NC(=O)c3cccs3)nc2s1	1%	1%	3%	nt	5%	0%
CN1/C(=C/C(=O)C2CC2)C(C)(C)c2ccccc21	6%	-3%	6%	76%	-6%	-2%
CCOc1ccc(NC(=O)/C=C/c2ccccc2)c([N+](=O)[O-])c1	-16%	1%	10%	8%	?	-2%
SMILES	Tau fluor counter	TRb SRC2 PPI	Tau fibril FP	RGS12 GoLoco inh	Tau ThT inhib	TR SRC2 fluor cs
CC1(OC(=O)CCc2ccccc2)C(=O)C=C2C=C(c3ccc(C#N)cc3)N(Cc3ccccc3)C=C2C1=O (stereo not drawn)	-3%[11.6 µM]	3%[11.2 µM]	?	-1%[14.2 µM]	8.9µM*!	0%[11.2 µM]
CCCCC(=O)Nc1cc(C)c(O)c(-c2nc3ncccc3o2)c1	-8%	6%	0%	nt	-3%	6%
CCC(Sc1nc2nccnc2c(=O)n1Cc1ccc(Cl)cc1)C(=O)NC1CCCCC1 (stereo not drawn)	4%	3%	-8%	nt	1%	-8%
c1cnc2c(c1)ccc1cccnc12	-15%	3%	?	6%[14.2 µM]	28µM*	-3%
COc1ccc(-c2csc(/C(C#N)=C\c3ccc(O)c([N+](=O)[O-])c3)n2)cc1OC	4.5µM*[quencher]	1%	-5%	7%	1.3µM*	-17%
CC(=O)c1ccc(NS(=O)(=O)c2ccc3[nH]c4c(c3c2)CCCC4)cc1	8.9µM*[quencher]	4%	-7%	nt	11%	9%
CC1(C)CC2(CC(c3ccccc3F)c3ccc(O)c(O)c3O2)NC(=S)N1 (stereo not drawn)	?	-1%	?	-23%	22µM*	-4%
O=C(CCCc1ccc(-c2ccccc2F)cc1)Nc1ccc(O)cc1	11µM*[quencher]	-1%	?	4%	?	-2%
Cc1ccc(CN2C(=O)C(O)(c3c[nH]c4ccccc34)c3cc(Cl)ccc32)cc1 (stereo not drawn)	?	11%	?	nt	-15%	4%
Cc1cccc(OCCn2cc(/C=N/NC(=O)c3ccncc3)c3ccccc32)c1	16µM*[quencher]	5%	2%	1%	?	-5%
Cc1c(C(=O)O)cccc1-n1c(C)cc(/C=N/Nc2ccc([N+](=O)[O-])cn2)c1C	?	-1%	5%	24%	13µM*	-7%
COC(=O)c1cc(NC(=O)[C@H](CCS(C)(=O)=O)N2Cc3ccccc3C2=O)cc(C(=O)OC)c1	-22%	-1%	-2%	nt	-11%	?
O=C(Nc1ccc2c(c1)N(Cc1ccccc1)C(=O)c1ccccc1S2)NC1CC1	?	-4%	22µM*	2%	6%	-1%
CCc1ccc2ncc3c(-c4ccccc4)nn(-c4ccccc4)c3c2c1	-11%	-7%	-10%	nt	?	-3%
Nc1c(C(=O)Nc2ccccc2)c2nc3ccccc3nc2n1-c1ccc(O)cc1	14µM*[quencher]	-1%	?	27%	?	0%
CCc1ccc(O)c(N=Cc2cccc(C)c2O)c1	?	-2%	-8%	37%	?	-6%
O=C(Nc1ccc(S(=O)(=O)N2CCCCC2c2cccnc2)cc1)c1ccc(Br)cc1 (stereo not drawn)	?	-3%	?	nt	5%	-3%
COc1ccc(C(=O)C[N+]2(C)CCOCC2)cc1	-9%	-2%	-4%	7.1µM*	-7%	-2%
CN1/C(=C\C(=O)Nc2ccc(F)cc2)C(C)(C)c2ccccc21	10µM*[quencher]	4%	10%	nt	?	-11%
Cc1cc(N2CCCCC2)nc2ccc(NC(=O)c3cccc(F)c3)cc12	13µM*[quencher]	5%	10%	nt	?	0%
COc1cc(OC)cc(C(=O)NCCSc2c[nH]c3ccccc23)c1	?	1%	12%	-2%	nt	-1%
CC1=NN(c2ccccc2)C(=O)/C1=C\c1cn(C)c2ccccc12	?	5%	?	11%	7.1µM*	0%
CCOc1ccc2[nH]c(=O)c(C(c3nnnn3Cc3ccco3)N3CCN(C)CC3)cc2c1 (stereo not drawn)	-19%	?	?	14%	14µM*	-8%
Cc1ccc(NNC(=O)C(O)(c2cccc(C(F)(F)F)c2)c2cccc(C(F)(F)F)c2)cc1	13µM*[quencher]	0%	1%	-12%	-18%	-8%

Screening results deposited in PubChem BioAssay by National Center for Advancing Translational Sciences (NCATS).
